Measured values reported in PubChem BioAssay (NCATS).
A number with no mark means an inactive call. Calls follow the shape of the dose curve; as a rule, active = well fitted curve in the direction sought with a large enough effect; inconclusive = small, poorly fitted or top-dose-only effect, or another doubt; inactive = no such curve, though single readings can be large or run the other way.

Molecular target: Methanococcus maripaludis chaperonin (MmCpn) (UniProt Q6LX38)
Experiment: High-Throughput Screening for Modulators of Cytosolic Chaperonin Activity: MmCpn Primary Screen (AID 488978); also: 0% is about no effect
Settings: Purified MmCpn ATPase activity, ADP HTRF detection, 10 min; series mostly up to 76.9 µM; activity change, negative = inhibition: at the top concentration
Source text: Chaperonins are key components of the cellular chaperone machinery. These large complexes consist of two stacked 7-9 membered rings, each containing a central cavity. Substrates are folded within the cavity in an ATP-dependent manner. TRiC is a complex of eight different, essential proteins. As each of the genes encoding the eight subunits is essential for cell viability and no protocol has been developed to overexpress this enzyme to high levels, several groups have turned to the archaeal homolog of TRiC from Methanococcus maripaludis (MmCpn) as a model system for the study of the type II chaperonin family.
MmCpn was kindly provided by the laboratory of Judith Frydman.
1. Dispense 1.5 ul enzyme of either TriC at 100 nM or MmCpn at 50 nM final concentration.
2. Transfer 23 nl of compound to plate, incubate 5 min at RT.
3. 1.5 ul ATP at 30 uM at final concentration dispensed into plate.
4. Incubate for 10 minutes at 37C (MmCPN), 30C (TriC).
5. 3 ul of the Cisbio ADP Transcreener HTRF detection reagent prepared according to protocol dispensed into plate.
6. Incubate for 5 minutes.
7. Read using EnVision plate reader at Excitation = 320nm and Emission = 590nm, 665nm

Methanococcus maripaludis chaperonin (MmCpn), sequence (Q6LX38 1-543): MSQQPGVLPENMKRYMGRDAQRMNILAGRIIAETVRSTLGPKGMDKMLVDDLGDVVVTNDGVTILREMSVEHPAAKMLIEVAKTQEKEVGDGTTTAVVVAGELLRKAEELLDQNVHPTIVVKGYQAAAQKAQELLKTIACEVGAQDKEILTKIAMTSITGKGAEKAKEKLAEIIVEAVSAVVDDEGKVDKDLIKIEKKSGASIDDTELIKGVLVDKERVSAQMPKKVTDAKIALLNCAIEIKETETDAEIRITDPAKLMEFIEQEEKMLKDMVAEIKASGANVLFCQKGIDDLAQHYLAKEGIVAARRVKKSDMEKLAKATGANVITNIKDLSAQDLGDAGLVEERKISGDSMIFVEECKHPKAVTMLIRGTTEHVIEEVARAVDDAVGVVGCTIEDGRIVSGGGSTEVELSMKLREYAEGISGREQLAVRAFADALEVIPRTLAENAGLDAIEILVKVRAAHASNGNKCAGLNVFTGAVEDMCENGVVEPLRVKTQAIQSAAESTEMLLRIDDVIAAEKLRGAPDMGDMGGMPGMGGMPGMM

| Compound | activity change, negative = inhibition [%] |
| --- | --- |
| COC(=O)C1=C(C)NC(C)=C(C(=O)OCCN(C)Cc2ccccc2)C1c1cccc([N+](=O)[O-])c1 (stereo not given) | 1.14 |
| Cc1nc2c([nH]1)c(=O)n(C)c(=O)n2Cc1ccco1 | 0.251 |
| CCN1CCC[C@H]1CNC(=O)c1c(O)c(Cl)cc(Cl)c1OC | 0.614 |
| OCCN1CCN(CC/C=C2/c3ccccc3Sc3ccc(C(F)(F)F)cc32)CC1 | 1.22 |
| O=C(CCCN1CCC(O)(c2cccc(C(F)(F)F)c2)CC1)c1ccc(F)cc1 | 1.98 |
| CN=C(NC#N)NCCSCc1nc[nH]c1C | 0.326 |
| CN1CCN(CC(=O)N2c3ccccc3C(=O)Nc3cccnc32)CC1 | 1.03 |
| NC(N)=NC(=O)Cc1c(Cl)cccc1Cl | 0.565 |
| Cc1ccc(=O)n(-c2ccccc2)c1 | -0.175 |
| CN(C)CC/C=C1\c2ccccc2COc2ccccc21 | -1.59 |
| CSc1ccc(C(=O)c2[nH]c(=O)[nH]c2C)cc1 | 1.12 |
| O=C(CCNNC(=O)c1ccncc1)NCc1ccccc1 | -1.03 |
| COc1cc(C(=O)OCCCN2CCCN(CCCOC(=O)c3cc(OC)c(OC)c(OC)c3)CC2)cc(OC)c1OC | -1.7 |
| CN(C)CCCN1c2ccccc2Sc2ccc(C(F)(F)F)cc21 | -0.751 |
| CC(=O)Oc1cc(C(C)C)c(OCCN(C)C)cc1C | 0.215 |
| Fc1ccc(C(c2ccc(F)cc2)N2CCN(C/C=C/c3ccccc3)CC2)cc1 | 0.735 |
| O=C(O)CCCCCCCC(=O)O | -4.45 |
| FC(F)(F)c1ccccc1-n1ccnc1 | 0.408 |
| Cc1scc2c1N(C(=O)CN1CCN(C)CC1)c1ccccc1NC2=O | 0.13 |
| C[N+](C)(C)CCOC(=O)CCC(=O)OCC[N+](C)(C)C | 1.65 |

| Compound | activity change, negative = inhibition [%] |
| --- | --- |
| C[N+](C)(C)CCOC(N)=O | -0.206 |
| COCC(=O)O[C@]1(CCN(C)CCCc2nc3ccccc3[nH]2)CCc2cc(F)ccc2[C@@H]1C(C)C | -1.93 |
| CC(=O)[C@]1(O)Cc2c(O)c3c(c(O)c2[C@@H](O[C@H]2C[C@H](N)[C@H](O)[C@H](C)O2)C1)C(=O)c1ccccc1C3=O | -5.77 |
| NC(=O)N1c2ccccc2C=Cc2ccccc21 | 0.647 |
| CC1=NS(=O)(=O)c2cc(Cl)ccc2N1 | 4.53 |
| COc1ccc2c(c1OC)C(=O)O[C@@H]2[C@H]1c2c(cc3c(c2OC)OCO3)CCN1C | 2.3 |
| CNCCC(Oc1ccccc1OC)c1ccccc1 (stereo not given) | 0.401 |
| CCn1ccnc1CC1COc2ccccc2O1 (stereo not given) | -1.03 |
| CCn1nc(C(=O)O)c(=O)c2cc3c(cc21)OCO3 | -2 |
| CN(C(=O)CCCOc1ccc2[nH]c(=O)ccc2c1)C1CCCCC1 | -0.778 |
| CC(C)COCC(CN(Cc1ccccc1)c1ccccc1)N1CCCC1 (stereo not given) | -1.69 |
| CN(C)C(=O)Oc1ccc[n+](C)c1 | 0.945 |
| CCc1c(C)[nH]c2c1C(=O)C(CN1CCOCC1)CC2 (stereo not given) | -1.71 |
| Cc1cc(C)c(/C=C2\C(=O)Nc3ccccc32)[nH]1 | -1.27 |
| CC(=O)OCC1=C(C(=O)O)N2C(=O)[C@@H](NC(=O)Cc3cccs3)[C@H]2SC1 | 0.57 |
| O=C(O)CN(CCOCCOCCN(CC(=O)O)CC(=O)O)CC(=O)O | -1.11 |
| Cc1ccc(/C(=C\CN2CCCC2)c2ccccn2)cc1 | -1.25 |
| Brc1c(NC2=NCCN2)ccc2nccnc12 | -6.26 |
| C[C@]12CCC(=O)C=C1CC[C@@H]1[C@@H]2C(=O)C[C@@]2(C)[C@H]1CC[C@]2(O)C(=O)CO | -0.143 |
| c1cnc(N2CCN(Cc3ccc4c(c3)OCO4)CC2)nc1 | 2.84 |
